The structures appear in SMILES notation. Results filed as inconclusive are left out. Entries that show only a call come without a potency. The source made the active and inactive calls. The call rests on the fitted dose curve; in most records, active means well fitted inhibition curve with a large enough effect; inconclusive means small, poorly fitted or top-dose-only effect; inactive means flat fitted curve, though single readings scatter.
Potency means the concentration at half of the fitted maximal effect.

The subject of one experiment is TAB113. Description: qHTS profiling for inhibitors of Plasmodium falciparum proliferation (AID 504749). Further: nearly all actives have a fitted effect of over 60% in size. Conditions: P. falciparum in erythrocytes, SYBR Green DNA, 72 h; series mostly up to 28.7 µM. An outline of the steps:
(§1)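 Quantitative HTS: compounds pinned into medium, infected erythrocytes added (0.3% parasitemia, 2.5% hematocrit), 72 h culture at 37 C under 5% CO2. Saponin/Triton lysis with SYBR Green I, overnight RT, then fluorescence read.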
Regarding `O=C(O)c1cc(-c2ccccc2)nc2ccccc12`, the Potency result was “inactive”.

With `CCN1CCC[C@H]1CNC(=O)c1cc(S(N)(=O)=O)ccc1OC`, the Potency result was “inactive”.

With `Clc1ccc(Cn2c(CN3CCCC3)nc3ccccc32)cc1`, the Potency entry is “inactive”.

Take `O=C(O)Cc1cccc2ccccc12`: the Potency entry was “inactive”.

On to `C[C@@H](O)[C@H]1C(=O)N2C(C(=O)O)=C(S[C@@H]3CN[C@H](C(=O)N(C)C)C3)[C@H](C)[C@H]12`, for which the Potency result is “inactive”.

On to `CC(=O)CCCCn1c(=O)c2c(ncn2C)n(C)c1=O`, for which the Potency result is “inactive”.

Regarding `COc1ccccc1N1CCN(CCCNc2cc(=O)n(C)c(=O)n2C)CC1`, the Potency entry is “inactive”.

For the compound `Cc1cnc(C(=O)O)c[n+]1[O-]`, the Potency result is “inactive”.

As to `CCN(CC)CCNC(=O)c1ccc(N)cc1`, the Potency result was “inactive”.

As for `CN(C)CCC(c1ccccc1)c1ccccn1` (configuration not stated), the Potency result was “inactive”.

As for `CCCNC(=O)NS(=O)(=O)c1ccc(Cl)cc1`, the Potency entry was “inactive”.

In the next experiment the test system is TAB165. The description is as above. Conditions: P. falciparum in erythrocytes, SYBR Green DNA, 72 h; series mostly up to 28.7 µM. An outline of the steps: as §1
Turning to `O=C(O)c1cc(-c2ccccc2)nc2ccccc12`, the Potency result was “inactive”.

Consider `CCN1CCC[C@H]1CNC(=O)c1cc(S(N)(=O)=O)ccc1OC`, for which the Potency result was “inactive”.

With `Clc1ccc(Cn2c(CN3CCCC3)nc3ccccc32)cc1`, the Potency entry was “inactive”.

Turning to `O=C(O)Cc1cccc2ccccc12`, the Potency result is “inactive”.

For `C[C@@H](O)[C@H]1C(=O)N2C(C(=O)O)=C(S[C@@H]3CN[C@H](C(=O)N(C)C)C3)[C@H](C)[C@H]12`, the Potency result is “inactive”.

As to `CC(=O)CCCCn1c(=O)c2c(ncn2C)n(C)c1=O`, the Potency entry was “inactive”.

Consider `COc1ccccc1N1CCN(CCCNc2cc(=O)n(C)c(=O)n2C)CC1`, for which the Potency result is “inactive”.

For the compound `Cc1cnc(C(=O)O)c[n+]1[O-]`, the Potency result is “inactive”.

In the case of `CCN(CC)CCNC(=O)c1ccc(N)cc1`, the Potency entry is “inactive”.

Take `CN(C)CCC(c1ccccc1)c1ccccn1` (configuration not stated): the Potency result is “inactive”.

For the compound `CCCNC(=O)NS(=O)(=O)c1ccc(Cl)cc1`, the Potency entry was “inactive”.

A further experiment has as its system W2. Described as above. Conditions: P. falciparum in erythrocytes, SYBR Green DNA, 72 h; series mostly up to 28.7 µM. An outline of the steps: as §1
Consider `O=C(O)c1cc(-c2ccccc2)nc2ccccc12`, for which the Potency entry was “inactive”.

Regarding `CCN1CCC[C@H]1CNC(=O)c1cc(S(N)(=O)=O)ccc1OC`, the Potency result is “inactive”.

Consider `O=C(O)Cc1cccc2ccccc12`, for which the Potency entry is “inactive”.

For the compound `C[C@@H](O)[C@H]1C(=O)N2C(C(=O)O)=C(S[C@@H]3CN[C@H](C(=O)N(C)C)C3)[C@H](C)[C@H]12`, the Potency result is “inactive”.

In the case of `CC(=O)CCCCn1c(=O)c2c(ncn2C)n(C)c1=O`, the Potency result was “inactive”.

For the compound `COc1ccccc1N1CCN(CCCNc2cc(=O)n(C)c(=O)n2C)CC1`, the Potency result was “inactive”.

In the case of `Cc1cnc(C(=O)O)c[n+]1[O-]`, the Potency entry was “inactive”.

For `CCN(CC)CCNC(=O)c1ccc(N)cc1`, the Potency entry was “inactive”.

As to `CN(C)CCC(c1ccccc1)c1ccccn1` (configuration not stated), the Potency was 4.26 µM (active).

Consider `CCCNC(=O)NS(=O)(=O)c1ccc(Cl)cc1`, for which the Potency entry was “inactive”.
